The full ranking holds about 59,000 sequences; the median of the read-out is about -0.00055, and the lowest 2% start at about -2. Shown is part of a subset that was picked to be rich in the lowest values.
Test: Identification of proteins required for the processing of the EWS-FLI1 nascent transcript;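 note: robust z of luciferase light less the median z of siRNAs with the same seed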
Details: TC32 Ewing sarcoma NR0B1-luc vs CMV-luc (EWS-FLI1 target promoter against control promoter), 48 h; screened at 20 nM (by protocol)
Outline: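 Parallel TC32-NR0B1-luc and TC32-CMV-luc reverse transfections with 20 nM siRNA in RPMI-1640/10% FBS, luciferase measured 48 h later. Seed-adjusted z-scores from normalized, z-score-MAD transformed data; AllStars negative and siGL4 controls on each plate.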

Sequence	seed-corrected z-score
UUUCUCAACUGCAUGAAAG against LINC00264	-0.13
UUCAUUAGCACAUAAGCGG against HENMT1	0.665
UACAGUAUCAGCUUCUACA against LOC643855	0.618
AUAACGAUGCUUUAUGUGG against ABHD1	-0.139
AAAUUUCACAGGUAAUAUG against OR13D1	-0.485
UUUGCUAGAAGCCUUCUUG against DOK6	-0.847
UCUAUUUUGACCGAGUAUG against CKAP4	0.169
UAAGGUAAGAGCCUGUGCU against ZNF177	0.0512
UCCUGCUUCCGGAAUAUCU against PNMA2	-2.12
UCAGUAGCAACUGCCCUUU against MGAT4EP	-2.02
AUCCAUGUCAGCGUGAGUC against PSD2	-0.273
UGAACAUUGAGUAACGAAC against ORAOV1	0.0373
UCCGUUCACAUUCAGGAUC against SLC6A16	-0.88
UCGUUGUAUACUUUGGUGC against PRKAR2B	-0.139
UGCUUGAGCAGAAUGACCG against DIO2	-2.14
AAAGUUACGCACCCAAUUG against GBA	0.249
AAAGUUGCUACAGCUGUCA against SH3BP5	-2.12
AAGACUAUAAAUCAUGUAG against LMBRD1	-0.385
UUAGUACAGAUGCAGUUCU against OR56A5	-14.6

Sequence	seed-corrected z-score
ACAUUGGUACCUGUCAUCC against GLYCTK	0.203
AAUACAAUAGCAUAUACUC against RBBP9	0.306
UGAGUGCUUACUGGUUUGC against C9orf47	-3.58
UUAGUUAUAACAUAUGACU against LINC00900	-0.697
UGAUUUAAUCUUGCCGCCC against PHLDB1	0.669
UCAAUGUUCACCACACGGC against PLEKHH1	-2.41
UUAUUGUCAAGUUCUGAUG against EFCAB14	0.0178
UGAAGUUCAGCUACUAGCC against DIMT1	-0.104
UAAAGGGAACGAAACACCC against HSPA1B	1.45
UUUGUUGAAGGUUUCACUG against ZMYND15	1.4
AAUUCGAUUAGAGAGUGUC against SENP5	0.00396
AGUAUAUCACACUUGAUCC against COL4A4	-0.00727
UUUAUAUCCAUAUCCUUUC against PPIC	0.0569
UUUCAUGCGACGGUUUUGG against HOXC4	-0.731
UACAGAAUGGUUGUCUUGC against ARF4	0.573
UAGAUAAUCUUGAACCUUC against UGP2	0.118
UUCCUCAUGAUUGUCCUCA against GABARAPL1	-0.0836
UUCUUUAGCAACAUCACAG against CBR4	0.335

Reference: PubChem BioAssay AID1159506 (National Center for Advancing Translational Sciences (NCATS), 2015)
